Laboratory results published in PubChem BioAssay (NCATS).
Inconclusive results are not listed. Unless noted, the call rests on the fitted dose curve; in most records, active means well fitted curve in either direction with a large enough effect (not every such curve was filed as active); inconclusive means small, poorly fitted or top-dose-only effect, or another doubt; inactive means flat fitted curve, though single readings scatter.

What was measured:
[1] = AP1 Signaling Pathway (AID 357); conditions: ME-180 AP-1-bla reporter, EGF-induced, beta-lactamase ratio, 5 h; at 17.2 µM (top of the series) unless noted;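 further: ME-180 reporter cells stimulated with EGF at its EC50 level; on the % scale 0 is the no-effect control and ±100 the full control effect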
Outline: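 Read-out was the 460nm/530nm emission ratio (excitation 405nm) after CCF4 loading for 2.5 hours at room temperature. Cells carried an AP-1-driven beta-lactamase reporter, were stimulated with EC50 EGF plus compound for 5 hours, and AC50 values came from titrations.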

[2] = NFAT Signaling Pathway (AID 444); conditions: Jurkat NFAT-bla M1, carbachol, beta-lactamase ratio, 5 h; at 17.2 µM (top of the series) unless noted;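 further: carbachol stimulus at about its EC50 of 1 µM final; on the % scale 0 is the no-effect control and ±100 the full control effect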
Outline: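 Read-out: CCF4 FRET ratio (460 nm/530 nm) after 1 h RT dye loading, used for %activity and AC50 from titration series. Cells: Jurkat NFAT-β-lactamase/M1 line, treated with compound plus 1 uM carbachol for 5 h, 37 °C.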

[3] = Stat Signaling Pathway (AID 446); conditions: ME-180 SIE beta-lactamase reporter, IL-6 stimulated, 5 h; at 17.2 µM (top of the series) unless noted;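 further: ME-180 cervical cancer cells given 40 pM IL-6 alongside compound; SIE-controlled beta-lactamase reporter measured as 460/530 nm FRET emission ratio; on the % scale 0 is the no-effect control and ±100 the full control effect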
Outline: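 Normalization used AC90 stimulation (300 pM IL-6) and AC90 inhibition (125 nM pan-JAK inhibitor at 40 pM IL-6). The underlying signal is SIE-driven beta-lactamase in ME-180 cells after 5 h IL-6 exposure with compound.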

[4] = biological target: Glucocorticoid receptor (Homo sapiens) (UniProt P04150); test: GR-GFP Redistribution (AID 450;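 active means compounds whose dose series gives a full or clear partial fitted curve of increased nuclear translocation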; further: potency means the concentration at half of the fitted maximal effect)
Glucocorticoid receptor (Homo sapiens), sequence (P04150 whole entry, looked up): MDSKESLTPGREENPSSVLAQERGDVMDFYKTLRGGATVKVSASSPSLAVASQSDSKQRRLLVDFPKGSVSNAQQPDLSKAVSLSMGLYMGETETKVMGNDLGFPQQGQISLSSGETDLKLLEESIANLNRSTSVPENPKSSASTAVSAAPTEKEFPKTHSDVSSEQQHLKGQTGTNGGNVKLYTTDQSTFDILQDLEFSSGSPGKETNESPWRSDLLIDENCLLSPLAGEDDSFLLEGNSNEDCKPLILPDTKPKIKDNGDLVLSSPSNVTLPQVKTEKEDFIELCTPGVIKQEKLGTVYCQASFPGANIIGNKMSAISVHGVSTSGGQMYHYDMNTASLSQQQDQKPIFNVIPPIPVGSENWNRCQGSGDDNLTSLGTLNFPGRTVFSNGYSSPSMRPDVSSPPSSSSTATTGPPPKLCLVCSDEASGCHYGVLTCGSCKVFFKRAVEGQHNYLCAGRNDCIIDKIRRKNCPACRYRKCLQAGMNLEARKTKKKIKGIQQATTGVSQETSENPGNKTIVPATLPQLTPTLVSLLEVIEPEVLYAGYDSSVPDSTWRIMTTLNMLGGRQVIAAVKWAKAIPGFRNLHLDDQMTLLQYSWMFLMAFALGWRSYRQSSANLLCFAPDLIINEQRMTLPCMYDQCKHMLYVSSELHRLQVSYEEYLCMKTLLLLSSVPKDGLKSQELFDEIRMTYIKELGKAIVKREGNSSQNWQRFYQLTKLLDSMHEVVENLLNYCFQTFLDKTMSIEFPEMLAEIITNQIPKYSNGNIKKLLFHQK

[5] = qHTS Assay for Identification of Small Molecule Agonists for Hypoxia Response Element Signaling Pathway (AID 914; active means well fitted activation curve with a large enough effect in the signal ratio, with a control signal flat, not every such curve was filed as active; the % refers to the signal ratio; further: % of control where 0% means no effect); conditions: ME-180 (cervical carcinoma) HRE-bla reporter, beta-lactamase ratio, CoCl2, 17 h; activation: active compounds read high
Outline: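 Compounds in a titration series were added to ME-180 reporter cells alongside an EC50 level of CoCl2. After 17 hours, beta-lactamase activity was read as the 460nm/530nm emission ratio of CCF4, giving AC50 values.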

CC(C)(C)C1=Nn2c(nnc2-c2ccccn2)SC1
inactive: activity change, negative = inhibition [1] 4.11% | activity change, negative = inhibition [2] 0.351% | activity, negative = inhibition [3] 4.69% | Potency [4] > 20.6 µM | activation [5] -1.04%

CCOc1cccc(N2C(=O)CC(N(CCc3ccc(OC)c(OC)c3)C(=O)CC)C2=O)c1 (stereo not given)
inactive: activity change, negative = inhibition [1] -28.7% | activity change, negative = inhibition [2] 0.637% | activity, negative = inhibition [3] 3.67% | Potency [4] > 20.6 µM | activation [5] 11%

Cc1nn(C)cc1C1C2=C(CC(C)(C)CC2=O)OC2=C1C(=O)CC(C)(C)C2
inactive: activity change, negative = inhibition [1] 3.4% | activity change, negative = inhibition [2] -23.9% | activity, negative = inhibition [3] 4.21% | Potency [4] > 20.6 µM | activation [5] 1.79%

CCN(CC)CCNC(=O)c1ccccc1N
inactive: activity change, negative = inhibition [1] 4.21% | activity change, negative = inhibition [2] -28.8% | activity, negative = inhibition [3] 6.63% | Potency [4] > 20.6 µM | activation [5] 10.3%

COCCNc1nc2c(c(=O)n(Cc3ccc(OC)cc3)c(=O)n2C)n1C
inactive: activity change, negative = inhibition [1] -10.1% | activity change, negative = inhibition [2] -7.8% | activity, negative = inhibition [3] -12.3% | Potency [4] > 20.6 µM | activation [5] -9.75%

CCCCOc1ccc(CSC(CC(=O)O)C(=O)O)cc1 (stereo not given)
inactive: activity change, negative = inhibition [1] 11.3% | activity change, negative = inhibition [2] 11.2% | activity, negative = inhibition [3] 1.48% | Potency [4] > 20.6 µM | activation [5] 26.9%

N#Cc1c(NC(=O)CCC(=O)O)sc2c1CCCC2
inactive: activity change, negative = inhibition [1] -1.32% | activity change, negative = inhibition [2] -1.33% | activity, negative = inhibition [3] -10% | Potency [4] > 20.6 µM | activation [5] -23.4%

COc1ccccc1NC(=O)Nc1nnc(C(C)C)s1
inactive: activity change, negative = inhibition [1] -4.89% | activity change, negative = inhibition [2] 20.9% | activity, negative = inhibition [3] -3.37% | Potency [4] > 20.6 µM | activation [5] 10.4%

O=C1c2ccccc2C(=O)N1CC1c2ccccc2CCN1C(=O)N1CCOCC1 (stereo not given)
inactive: activity change, negative = inhibition [1] -3.7% | activity change, negative = inhibition [2] -0.0702% | activity, negative = inhibition [3] 1.92% | Potency [4] > 20.6 µM | activation [5] 4.7%

O=C1C2ON(c3ccccc3)C(c3cccnc3)C2C(=O)N1Cc1ccccc1 (stereo not given)
inactive: activity change, negative = inhibition [1] -15.2% | activity change, negative = inhibition [2] -1.42% | activity, negative = inhibition [3] -8.95% | Potency [4] > 20.6 µM | activation [5] 1.83%

Cn1c(=O)c2c(nc(Oc3ccc4c(c3)OCO4)n2Cc2ccc(F)cc2)n(C)c1=O
inactive: activity change, negative = inhibition [1] 28.8% | activity change, negative = inhibition [2] 2.74% | activity, negative = inhibition [3] 6.83% | Potency [4] > 20.6 µM | activation [5] -23.2%

O=C(NC1CCCCC1)Nn1c(-c2ccccc2)nc2ccccc2c1=O
inactive: activity change, negative = inhibition [1] -2.78% | activity change, negative = inhibition [2] -2.06% | activity, negative = inhibition [3] 13.2% | Potency [4] > 20.6 µM | activation [5] 1.48%

CCOC(=O)C1(C(=O)OCC)C(c2ccccc2)CC(O)N1C(C)=O (stereo not given)
inactive: activity change, negative = inhibition [1] 5.72% | activity change, negative = inhibition [2] 2.25% | activity, negative = inhibition [3] -1.29% | Potency [4] > 20.6 µM | activation [5] 15.4%

O=C1CSC(=Nc2ccc(O)cc2)N1c1ccc(O)cc1
inactive: activity change, negative = inhibition [1] 24.5% | activity change, negative = inhibition [2] -9.67% | activity, negative = inhibition [3] 13.7% | Potency [4] > 20.6 µM | activation [5] -9.31%

CCn1c(-c2ccco2)n[nH]c1=S
inactive: activity change, negative = inhibition [1] 14% | activity change, negative = inhibition [2] 4.37% | activity, negative = inhibition [3] 4.5% | Potency [4] > 20.6 µM | activation [5] 13.1%

CCN(CC)CCNc1ncnc2c1[nH]c1ccc(OC)cc12
inactive: activity change, negative = inhibition [1] 7.05% | activity change, negative = inhibition [2] -11.4% | activity, negative = inhibition [3] 3.82% | Potency [4] > 20.6 µM | activation [5] 2.09%

O=C(O)C(Cc1c[nH]c2ccccc12)NS(=O)(=O)c1cccc2nsnc12 (stereo not given)
inactive: activity change, negative = inhibition [1] 4.19% | activity change, negative = inhibition [2] 3.61% | activity, negative = inhibition [3] 6.46% | Potency [4] > 20.6 µM | activation [5] -7.91%

O=c1c2ccccc2ncn1Cc1ccco1
inactive: activity change, negative = inhibition [1] 14.1% | activity change, negative = inhibition [2] -4.44% | activity, negative = inhibition [3] 2.8% | Potency [4] > 20.6 µM | activation [5] 2.2%

CNc1ccccc1-c1nc2ccccc2n(C)c1=O
inactive: activity change, negative = inhibition [1] 11.2% | activity change, negative = inhibition [2] -2.49% | activity, negative = inhibition [3] 12% | Potency [4] > 20.6 µM | activation [5] -4.3%

CC(C)COC(=O)CCNc1n[nH]c(=O)[nH]c1=O
inactive: activity change, negative = inhibition [1] 12.9% | activity change, negative = inhibition [2] 4.96% | activity, negative = inhibition [3] 1.49% | Potency [4] > 20.6 µM | activation [5] -10.2%
